Source: PubChem (National Center for Advancing Translational Sciences (NCATS))
Shown are actives, neighbours in structure and some others; about 19% of the full set was active somewhere.
IL-1B inflam inh: inhibitors of inflammasome signaling (IL-1 beta secretion); THP-1 LPS/ATP IL-1B secretion, AlphaLISA, 16 h; stronger effect = lower value; activity change, % at 57.5 µM; 360,000 compounds, 4.7% hits; in the data active = activity change below about -50%; inconclusive = mostly about -30% to -49%
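THP-1 cells pretreated 1 hr with compounds (up to 57.5 uM final), then stimulated with LPS (250 ng/mL final) plus ATP (1.25 mM final); secreted IL-1B measured by AlphaLISA after 16 hr, decreased signal indicating inhibition.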
DT40 TDP1 no CPT: qHTS for Inhibitors of human tyrosyl-DNA phosphodiesterase 1 (TDP1): qHTS in cells in absence of CPT. DT40 Tdp1-/- hTDP1 cells, no CPT, ATP luminescence, 48 h. Potency, µM (top dose mostly 46.2 µM), usual class: inhibitors. 420,000 compounds, 15% hits; also: nearly all actives have a fitted effect of over 55% in size
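Growth kinetics read by CellTiter-Glo luminescence after ≥48 hr at 37 °C. Cells: DT40 Tdp1-/- stably carrying human TDP1, 400 per well, compound exposure in the absence of CPT (DMSO vehicle).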
DT40 TDP1 CPT: growth inhibition of DT40 Tdp1-/-;hTDP1 cells with camptothecin (screen for TDP1 inhibitors); AID 686979; chicken DT40 Tdp1-/-;hTDP1 cells + 20 nM CPT, ATP luminescence, 48 h; Potency, µM (doses to about 46.2 µM), hits mostly inhibitors; 420,000 compounds, 12% hits; also: nearly all actives have a fitted effect of over 55% in size
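Chicken DT40 Tdp1-/- cells stably complemented with human TDP1 were seeded at 400 cells/well in medium containing 20 nM camptothecin, exposed to pin-transferred compounds, and grown at 37 °C for at least 48 hr. Viability was read as ATP luminescence.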
TGFb SMAD3 inh: TGF-b pathway inhibition; HepG2 CAGA-GFP TGF-b/SMAD3 reporter, GFP fluorescence, 18 h; TGF-beta stimulated, 500 pg/mL final; Potency, µM (highest dose often 46.1 µM), usual class: inhibitors; 410,000 compounds, 1.2% hits; also: nearly all actives have a fitted effect of over 65% in size
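First, reporter cells (HEPG2 CAGA-GFP) rested 2 h at 37 degrees C. Next, compounds were pinned in and TGF-beta added to 500 pg/mL final. After 18 h, GFP was imaged per cell and summed per well.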
ASM inhibitor: human S-ASM enzyme inhibition; placental ASM, HMU-PC fluorogenic substrate, 60 min; Potency, µM (doses to about 57.5 µM), hits mostly inhibitors; 340,000 compounds, 0.006% hits; AID 504937; P17405
Target sequence (P17405 47-631 limits assumed): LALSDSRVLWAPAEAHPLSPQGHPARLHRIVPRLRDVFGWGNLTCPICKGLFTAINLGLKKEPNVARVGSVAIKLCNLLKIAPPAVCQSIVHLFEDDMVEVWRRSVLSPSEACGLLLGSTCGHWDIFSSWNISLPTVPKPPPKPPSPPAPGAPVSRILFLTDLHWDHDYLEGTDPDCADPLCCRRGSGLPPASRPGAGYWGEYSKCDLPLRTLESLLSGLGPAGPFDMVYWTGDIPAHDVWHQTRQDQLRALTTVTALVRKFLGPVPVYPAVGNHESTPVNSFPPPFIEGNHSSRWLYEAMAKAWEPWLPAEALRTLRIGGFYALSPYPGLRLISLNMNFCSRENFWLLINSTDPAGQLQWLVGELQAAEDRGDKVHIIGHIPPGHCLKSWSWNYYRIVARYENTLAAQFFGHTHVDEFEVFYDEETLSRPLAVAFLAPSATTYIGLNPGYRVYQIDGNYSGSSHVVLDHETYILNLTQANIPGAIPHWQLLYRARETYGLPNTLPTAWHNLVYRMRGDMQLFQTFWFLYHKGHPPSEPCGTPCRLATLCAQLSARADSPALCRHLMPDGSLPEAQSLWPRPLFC
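HMU-PC0 cleavage (9 uM final) by human placental ASM, 60 min at 37 °C following 10 min compound exposure at RT; stopped at pH 10, fluorescence Ex 386/Em 447 nm.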
HepG2 viability: kills HepG2 cells in TGF-b inhibitor counter-screen; HepG2 CAGA-GFP viability, ATP luminescence, 18 h; Potency, µM (series often up to 46.1 µM), hits mostly cytotoxic; 410,000 compounds, 0.76% hits
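CellTiter-Glo luminescence gave cytotoxicity after 18 hours at 37 degrees C. The cells were HepG2 CAGA-GFP in 1% FBS DMEM, stimulated with 500 pg/mL TGF-beta after compound addition. %Activity was normalised to no-cell wells (complete cell-killing) and DMSO (no toxicity), and curves were fitted and classified.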
Hits are given with their value; . = inactive; ? = inconclusive; / = no result shown; [ ] = remark or other dose. Unless noted, calls follow the shape of the dose curve; as a rule, active = well fitted curve in the direction sought with a large enough effect; inconclusive = small, poorly fitted or top-dose-only effect, or another doubt; inactive = no such curve, though single readings can be large; an effect the other way counts as inactive or inconclusive.

SMILES | IL-1B inflam inh | DT40 TDP1 no CPT | DT40 TDP1 CPT | TGFb SMAD3 inh | ASM inhibitor | HepG2 viability
CCOC(=O)[C@@H]1[C@H]2COc3ccc(Br)cc3[C@H]2N2C(=O)N(c3ccc(Cl)cc3)C(=O)[C@]12C | . | 9.2µM | ? | . | . | .
O=C(NCCC(=O)N1CCN(c2ccccc2O)CC1)c1ccc(Br)cc1 | . | . | ? | . | . | .
Nc1ncnc2c1ncn2COC(CO)CO | / | 0.71µM | 0.32µM | . | / | .
CC(C)CN1CN(Cc2ccccc2)CNC1=S | . | . | . | . | . | .
O=C(Nc1cccc2c1CCCC2)c1cc(C2CCCCN2C(=O)CCCc2ccccc2)on1 (stereo unspecified) | . | ? | 16.4µM | . | / | .
COc1cccc(CNc2ncc(C(=O)Nc3cc(OC)c(OC)c(OC)c3)c(C)n2)c1 | . | 9.2µM | 8.2µM | . | . | .
CCc1ccccc1N(C)S(=O)(=O)c1cc(-c2cc(C)no2)ccc1OC | . | ? | 13µM | . | . | .
COCCNc1nc(-c2ccc(OC)cc2)c(-c2ccc(OC)cc2)s1 | . | ? | . | . | . | .
CC(C)CN(C(=O)COC(=O)CCc1c[nH]c2ccccc12)c1c(N)n(Cc2ccccc2)c(=O)[nH]c1=O | . | . | . | . | . | .
CCC(Nc1ccc(-c2nc(-c3ccccn3)no2)cc1[N+](=O)[O-])c1ccccc1 (stereo unspecified) | / | ? | ? | . | / | .
CCc1nn2c(=O)c(S(=O)(=O)Nc3ccc(OC)c(Cl)c3)c(C)nc2s1 | / | ? | . | . | / | .
CCN1CCN(CCCNC(=O)c2ccc3c(c2)N(Cc2ccccc2)CCS3)CC1 | . | ? | 23.1µM | . | . | .
O=C(CNc1cccc(S(=O)(=O)N2CCCC2)c1)Nc1cccc(F)c1 | . | ? | . | . | . | .
COc1cc2cc(C)c(Br)c(OC)c2cc1OC | . | ? | ? | . | . | .
CC1CCC(NC(=O)COC(=O)C2=NN(c3ccccc3)C(=O)CC2)CC1 (stereo unspecified) | . | . | . | . | . | .
CCC1CN(CC(=O)NC(C)c2cn(C)nc2C)Cc2cc(OC)ccc2O1 (stereo unspecified) | / | . | .[9.04 µM] | / | / | /
Cc1nc(C(=O)Nc2ccccc2)sc1C1(C)CC(c2cccc([N+](=O)[O-])c2)=NO1 (stereo unspecified) | . | . | . | . | . | .
COC(=O)N/N=C/c1cn(Cc2ccccc2F)c2ccccc12 | -75 | ? | . | ? | . | .
COc1ccc(-c2cnc(C)o2)cc1S(=O)(=O)Nc1ccc(C)c(F)c1 | / | 2.6µM | 2.6µM | ? | / | .
COc1ccc(-c2noc(CN(C(=O)c3ccc(C)cc3C)C(C)C)n2)cc1 | / | 14.6µM | 23.1µM | ? | / | .
CCOc1ccc(-n2c(SCC(=O)NC(C)CC)nc3n[nH]c(C)c3c2=N)cc1 (stereo unspecified) | . | 18µM | ? | . | . | .
CCCC(=O)N1CCN(c2nc3ccccc3s2)CC1 | . | . | ? | . | . | .
CCCc1n(CC(O)COCC2CC=CCC2)c2ccccc2[n+]1C (stereo unspecified) | . | 10.3µM | 8.2µM | . | . | .
COCCCN1C(=O)C2C(C(=O)Nc3cccc(Cl)c3)C3C=CC2(O3)C1C(=O)NC1CCCCC1 (stereo unspecified) | . | . | . | . | . | .
COc1ccc(-c2cc(C(=O)Nc3cc(OC)c(OC)c(OC)c3)[nH]n2)c(C)c1 | . | 11.6µM | 23.1µM | . | / | .
SMILES | IL-1B inflam inh | DT40 TDP1 no CPT | DT40 TDP1 CPT | TGFb SMAD3 inh | ASM inhibitor | HepG2 viability
CCOc1ccc2nc3cc(N)ccc3c(N)c2c1 | / | 18µM | ? | / | / | /
CCCC(=O)N1CCN(c2nc3ccc(F)cc3s2)CC1 | / | 12µM | 15µM | . | / | .
CN(C)C(=S)NC(=O)C12CC3(C)CC(C)(CC(C)(C3)C1)C2 | . | 1.3µM | . | . | . | .
CCc1cc(C(=O)N2CCCC(C(=O)c3ccc(Oc4ccccc4)cc3)C2)n(C)n1 (stereo unspecified) | -61 | 15µM | 10µM | ? | . | .
Cc1ccc(S(=O)(=O)N2CCN(c3nc(CN4CCCC4)nc4sc(C)c(C)c34)CC2)cc1 | ? | ? | ? | ? | . | .
CCc1ccc(CNc2ncc(-c3cccc(OC)c3)n2C)cc1 | / | 4.1µM | 4.1µM | / | / | .
CC(=O)NCc1nc2ccccc2n1Cc1ccccc1C | . | . | . | . | . | .
COC(=O)/C(=C(/F)Sc1cc(C)c(O)c(C)c1)C(F)(F)F | . | 7.31µM | 10.3µM | ? | . | .
C=CCNC(=O)c1ccc2c3n(nc2c1)-c1ccccc1CO3 | . | 23.1µM | 14.6µM | ? | . | .
